# KB-V1 MDR tox – KB-V1 MDR subline cytotoxicity | AID 1347076 | KB-V1 MDR cells viability, CellTiter-Glo, 72 h | Potency, µM (top dose mostly 46.1 µM), most hits filed as cytotoxic | 400,000 tested, 3.4% active; also: % is scaled to controls: 0 for no effect and ±100 for the full control effect; nearly all actives have a fitted effect of over 60% in size
#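 KB-V1 cells (P-gp-expressing MDR subline of KB-3-1) in phenol-red-free DMEM with 10% FBS were exposed to library compounds over a concentration series for 72 h at 37 degrees C. Viability read by CellTiter-Glo luminescence; concentration-effect curves fitted after normalization.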
# HT1080 IDH1KD tx – HT-1080 IDH1 knockdown cell toxicity (counter line) | HT-1080 IDH1 knockdown viability, ATP luminescence, 48 h | Potency, µM (titrated, usually from 46.1 µM), inactives show at the top dose activity, negative = toxicity, usual class: cytotoxic | 360,000 tested, 2% active | AID 686971;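 also: 0% = DMSO wells and -100% = cell-free medium wells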
#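 Using the IDH1-knockdown HT-1080 line run in the same batch and compound series as the NT line, viability after 48 h at 37 °C was determined by CellTiter-Glo luminescence and expressed as % activity.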
# MCF10A rereplic – DNA re-replication induction in MCF 10a cells; MCF 10A DNA re-replication, Hoechst nuclear intensity, 48 h; Potency, µM (series often up to 46.1 µM), for inactives: at the highest dose activity, positive = re-replication, most hits filed as activators; 350,000 tested, 2.9% active; AID 624296; also: % of control where 0% means no effect; nearly all actives have a fitted effect of over 50% in size
# HT1080-NT tox – kills 2HG-producing HT-1080-NT fibrosarcoma cells; HT-1080-NT fibrosarcoma viability, CellTiter-Glo ATP luminescence, 48 h; Potency, µM (doses to about 46.1 µM), inactives show top-dose activity, negative = less viability, hits mostly cytotoxic; 360,000 tested, 1.6% active; AID 686970;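 also: NT is the 2HG producing partner of a matched IDH1 knockdown line; 0% = DMSO-treated cells and -100% = media-only wells without cells; nearly all actives have a fitted effect of over 55% in size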
#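 Viability by CellTiter-Glo luminescence after 48 h compound exposure at 37C of HT-1080-NT cells (750/well, RPMI, 5% FBS). % activity scaled between DMSO wells and medium-only wells, then curve-fitted and categorized by curve class.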
# SW480 rereplic – DNA re-replication induction in SW480 cells. SW480 DNA re-replication, Hoechst DNA content imaging, 48 h. Potency, µM (series often up to 46.1 µM), without a hit: top-dose re-replication activation, most hits filed as activators. 340,000 tested, 1.8% active. AID 624297; also: % of control where 0% means no effect; nearly all actives have a fitted effect of over 55% in size
#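 Image-based DNA-content assay: after two days of treatment, nuclei were labelled with the DNA dye Hoechst and imaged, and hits were compounds raising the count of nuclei showing high fluorescence intensity.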
# KB-3-1 cytotox – KB-3-1 parental cell cytotoxicity; KB-3-1 viability, CellTiter-Glo ATP luminescence, 72 h; Potency, µM (series often up to 46.1 µM), usual class: cytotoxic; 400,000 tested, 1.4% active; AID 1347075; also: % is scaled to controls: 0 for no effect and ±100 for the full control effect; nearly all actives have a fitted effect of over 60% in size
#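 Using CellTiter-Glo luminescence, growth of non-resistant KB-3-1 adenocarcinoma cells is assessed 72 h after pin-tool compound addition at 37 °C. Normalized responses across the concentration series yield fitted curves.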
# The depositor's hits bear a star; i = inactive; u = inconclusive; x = no result shown; ! = not confirmed by another sample. Compounds with a hit are over-represented: about 8% of the library has one in this group of screens. Calls follow the shape of the dose curve; as a rule, active = well fitted curve in the direction sought with a large enough effect; inconclusive = small, poorly fitted or top-dose-only effect, or another doubt; inactive = no such curve, though single readings can be large; an effect the other way counts as inactive or inconclusive. Potency is read from the fitted curve at half-maximal effect.
SMILES,KB-V1 MDR tox,HT1080 IDH1KD tx,MCF10A rereplic,HT1080-NT tox,SW480 rereplic,KB-3-1 cytotox
COc1cc(NC(=O)c2ccc(Br)cc2)c(OC)cc1NC(=O)c1ccccc1,i,0%,u,-5%,-2%,i
COc1ccc(C2=NN(c3nc(-c4ccc(CNC(C)=O)cc4)cs3)C(c3ccco3)C2)cc1 (configuration not stated),i,-3%,2.6µM*,-5%,u,i
COc1cc2c(cc1OC)C(C1C(=O)CC(C)(C)CC1=O)N(C(=O)CCl)CC2 (configuration not stated),i,-23%,4%,-4%,-7%,i
CCOc1ccccc1NC(=O)c1oc2ccccc2c1NC(=O)C1CCCO1 (configuration not stated),21µM*,9%,8%,16%,7%,i
COc1ccc(OC)c(C2=NOC(C(=O)NCc3cccs3)C2)c1 (configuration not stated),u,u,u,-30%,u,21µM*
O=[N+]([O-])c1cc(S(=O)(=O)N2CCCCCC2)ccc1Cl,i,u,16µM*,23µM*,22%,i
CCc1ccc(CCC(=O)Nc2ncc(Cc3ccccc3Cl)s2)o1,i,4.6µM*,1.6µM*,6.5µM*,4.6µM*,u
CCOC(=O)C1=C(C)Nc2sc(C(=O)c3ccc(C)cc3)c(N)c2C1c1ccc(C(=O)OC)cc1 (configuration not stated),i,-17%,3.7µM*,1%,18µM*,i
Cc1ccc(C)c(N2CCN(C(=O)c3cc4sccc4n3C)CC2)c1,u,u,u,u,-3%,u
C=CCSc1nc(NC)c2sccc2n1,i,-4%,-4%,-2%,-3%,i
CCOc1ccc(N2C(=O)Nc3ccc(Br)cc3C2(O)C(=O)NC(C)C)cc1 (configuration not stated),i,6%,0%,7%,-7%,i
COc1ccc(NC(=O)N2CCCC(c3nc(-c4ccc(C(C)C)cc4)no3)C2)cc1 (configuration not stated),8.2µM*,u,u,11µM*,8%,u
CCN(CC)CCn1nc(C)nc1-c1ccccc1O,u,4%,0%,1%,2%,i
C=CCn1c(SC(C)C(=O)NCc2ccc3c(c2)OCO3)nnc1C1CCCCC1 (configuration not stated),u,1%,15%,13%,-1%,i
O=c1[nH]c(S)nc2sc3c(c12)CCCC3,i,-5%,u,-12%,0%,i
COc1ccc2c(CC(=O)NCCN3C(=O)S/C(=C\c4cccnc4)C3=O)coc2c1,i,-7%,4%,4%,0%,i
Cc1ccc2[nH]c(=O)c(-c3nc4ccccn4c3NCc3ccco3)cc2c1,8.2µM*,u,0%,u,-5%,i
COCC1CCCCN1C(=O)CCCn1nnnc1CN1CCC(C)CC1 (configuration not stated),x,-8%,2%,-8%,-8%,x
CN1C2C=C(N(CCc3c[nH]c4ccccc34)C(=O)c3ccc(Cl)cc3)CC1CC2 (configuration not stated),23µM*,u,10%,u,u,u
Cc1cc(N/N=C/c2cccc(Br)c2)nc2ccccc12,21µM*,0%,2%,-1%,-17%,i
CCC(=NC(C)c1ccccc1)c1c(O)n(C)c(=O)n(C)c1=O (configuration not stated),2.6µM*,-26%,24%,-19%,-10%,u
O=C(NCC1CCCO1)c1ccc(CS(=O)(=O)c2ccc(Br)cc2)o1 (configuration not stated),i,-1%,0%,0%,-2%,i
CC(C)(C)c1ccc(C(=O)CC(=O)c2cc(Cl)ccc2O)cc1,2.6µM*,u,u,u,u,5.8µM*
CCOC(=O)c1c(C)[nH]c(C2=NNC(=Nc3ccc(OCC)cc3)SC2)c1C,i,-9%,u,1%,u,u
O=[N+]([O-])c1ccc(NC(=S)NCCc2ccc(F)cc2)cc1,i,23µM*,10µM*,u,u,u
SMILES,KB-V1 MDR tox,HT1080 IDH1KD tx,MCF10A rereplic,HT1080-NT tox,SW480 rereplic,KB-3-1 cytotox
C=CCNC(=O)c1cn(CC)c2cc(N3CCN(C(=O)c4ccco4)CC3)c(F)cc2c1=O,u,-5%,-2%,-1%,19%,i
Cc1ccc(N(C(=O)Cn2nnc(-c3ccccc3)n2)C(C(=O)NC2CCCCC2)c2ccccn2)cc1C (configuration not stated),1.2µM*,2%,u,-3%,-8%,i
COc1cc(C)ccc1OCCSc1nc2ccc(NC(=O)c3ccc4c(c3)OCO4)cc2s1,i,x,x,x,x,i
CCOC(=O)c1c(N)nn(C(=O)C(C)C)c1-c1ccccc1,u,-28%,9%,-4%,-36%,i
CCc1nc2ccccc2c(=O)n1NCCc1ccccc1,i,17%,u,26%,0%,i
COC(=O)C1=C(C)N(C2CCCCC2)C(=O)C1,i,10%,5%,10%,-7%,i
CCCS(=O)(=O)Nc1cccc(-c2ccc3nnc(C)n3n2)c1,i,-1%,-4%,-16%,18µM*,i
CCOc1ccc(NC(=O)CCC(=O)c2ccc(Br)cc2)cc1,i,4%,4%,13%,0.65µM*,i
CC1CCN(C(=O)Cn2c(SCC(=O)Nc3nccs3)nc3ccccc32)CC1,4.6µM*,-3%,16%,-4%,1%,i
CCN(CC)C1=NS(=O)(=O)c2cc([N+](=O)[O-])ccc21,u,8%,u,30%,12µM*,u
COc1cc(C2=NOC(C(=O)NCc3ccccn3)C2)cc(OC)c1OC (configuration not stated),i,-5%,u,2%,1%,i
C=CC[C@@H](CC(=O)N[C@@H](CO)Cc1ccccc1)C(=O)NC[C@@H](OC(=O)[C@@H](CC=C)Cc1ccc(F)cc1)c1ccccc1,i,-5%,-11%,1%,18%,i
CCOc1ccc(NCc2nc3ccccc3n2CCOc2ccccc2)cc1,u,u,u,-14%,u,u
CC(C)c1ccc(/C=C(\c2nc3ccccc3[nH]2)S(=O)(=O)c2ccccc2)cc1,2.6µM*,3.3µM*,2.6µM*,5.2µM*,12µM*,u
O=c1c2ccccc2nc(/C=C/c2ccc(Br)cc2)n1CCO,u,u,u,-29%,15%,i
CCN(CC)CCCNC(=O)c1oc2ccc(S(=O)(=O)N3CC(C)CC(C)C3)cc2c1C (configuration not stated),u,26µM*,36%,u,u,i
